# Source: PubChem BioAssay (National Center for Advancing Translational Sciences (NCATS))
# Rab9 prom act: Rab9 promoter activation; Huh7 Rab9 promoter-luciferase reporter, luminescence, 24 h; Potency, µM (highest dose often 9.22 µM), inactives show top-dose activation, negative = inhibition, usual class: activators; 2.8% of 320,000 active; AID 485297; also: % of control where 0% means no effect; nearly all actives have a fitted effect of over 60% in size
#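 Huh7 cells stably carrying Rab9 promoter–luciferase reporter, plated 1500 cells/well, compound added after 2 h and incubated 24 h at 37 °C; luciferase luminescence then read after 10 min with detection reagent.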
# SMN2 splice enh: increases expression of the SMN2 splice variant; HEK293 SMN2-luciferase splicing reporter, luminescence, 30-36 h; 2.8% of 210,000 active; Potency, µM (titrated, usually from 46.1 µM), for inactives: top-dose activity change, positive = activation, hits mostly activators; also: % of control where 0% means no effect; nearly all actives have a fitted effect of over 55% in size
#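 HEK293 cells carry an SMN2 minigene-luciferase reporter in which exon 7 inclusion puts luciferase in frame. Cells were seeded at 2000 cells/well, attached for 10-12 hours, then exposed to compounds for 30-36 hours at 37C before ONE-Glo luminescence.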
# NPC1 promoter act: activators of NPC1 promoter; Huh7 NPC1 promoter luciferase reporter, 24 h; Potency, µM (top dose mostly 9.22 µM), for the others: top-dose activation, hits mostly activators; 2.4% of 320,000 active; AID 485313; also: % of control where 0% means no effect; nearly all actives have a fitted effect of over 60% in size
#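 Stably transfected Huh7 (NPC1 promoter→luciferase), 1500 cells/well in Opti-MEM + 10% FBS, 2 h settle, then compound 24 h at 37 °C. Luminescence after 10 min with Amplite reagent.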
# FLuc counter: counter-screen for miR-21 project: firefly luciferase inhibitors or activators; P08659; 6.9% of 360,000 active; Potency, µM (series often up to 57.5 µM), without a hit: top-dose activity change, negative = inhibition, hits mostly inhibitors; purified FLuc, Km substrates, luminescence inhibition;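 also: plate controls were vehicle for no effect and reference inhibitor for full effect; nearly all actives have a fitted effect of over 55% in size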
# Target sequence (P08659 whole entry, looked up): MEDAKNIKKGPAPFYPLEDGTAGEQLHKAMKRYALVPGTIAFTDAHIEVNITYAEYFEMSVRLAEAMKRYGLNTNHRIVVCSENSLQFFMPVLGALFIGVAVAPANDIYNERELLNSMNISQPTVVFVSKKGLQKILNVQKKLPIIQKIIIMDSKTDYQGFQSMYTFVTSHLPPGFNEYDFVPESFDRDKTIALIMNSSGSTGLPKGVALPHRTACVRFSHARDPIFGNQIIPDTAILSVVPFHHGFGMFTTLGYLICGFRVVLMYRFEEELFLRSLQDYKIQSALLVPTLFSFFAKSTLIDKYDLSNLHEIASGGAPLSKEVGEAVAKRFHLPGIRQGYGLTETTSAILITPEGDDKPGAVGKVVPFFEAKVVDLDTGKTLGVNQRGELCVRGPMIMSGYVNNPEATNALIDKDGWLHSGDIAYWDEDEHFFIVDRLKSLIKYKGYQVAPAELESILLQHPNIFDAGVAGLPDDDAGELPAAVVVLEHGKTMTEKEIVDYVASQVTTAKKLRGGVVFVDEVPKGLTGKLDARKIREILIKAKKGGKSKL
#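 Biochemical qHTS of compounds, final roughly 60 µM downward over six points, against 10 nM purified firefly luciferase using Km concentrations of substrates (10 uM D-luciferin, 10 uM ATP) in Tris acetate pH 7.5 buffer; luminescence output.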
# ELG1 genotoxic: inducers of genotoxicity in HEK293T ELG1-luciferase cells; HEK293T ELG1-luciferase reporter, luminescence, 16 h; Potency, µM (top dose mostly 46 µM), without a hit: at the highest dose activity change, positive = activation, actives largely listed as activators; 1.3% of 330,000 active; AID 504466; also: % of control where 0% means no effect; nearly all actives have a fitted effect of over 60% in size
#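 Screening used a luciferase reporter fused to human ELG1 in HEK293T cells. Luminescence was read on a CCD plate imager after 16 hr exposure and 30 min ONE-Glo incubation.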
# Luc counter: counter-screen: inhibitors of Kinase-Glo firefly luciferase. AID 1379. Q27757. Potency, µM (top dose mostly 38.3 µM), for inactives: at the highest dose activity change, negative = inhibition, most hits filed as inhibitors. 0.28% of 200,000 active. Kinase-Glo luciferase, ATP luminescence, 8 min; also: % is scaled to controls: 0 for no effect and ±100 for the full control effect; nearly all actives have a fitted effect of over 60% in size
#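 Recombinant Kinase-Glo luciferase, 10 uM ATP (linear range), luciferin; imidazole pH 7.2 / KCl / MgCl2 / Tween / BSA buffer; 8 min RT; luminescence.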
# The depositor's hits bear a star; ? = inconclusive; . = no result shown; [ ] = another dose, or the depositor's remark. Hits are enriched below; roughly 7.4% of the tested compounds scored in any of these assays. Calls follow the shape of the dose curve; as a rule, active = well fitted curve in the direction sought with a large enough effect; inconclusive = small, poorly fitted or top-dose-only effect, or another doubt; inactive = no such curve, though single readings can be large; an effect the other way counts as inactive or inconclusive. Potency is read from the fitted curve at half-maximal effect.
SMILES,Rab9 prom act,SMN2 splice enh,NPC1 promoter act,FLuc counter,ELG1 genotoxic,Luc counter
C(=Nc1cccc2c(N=Cc3ccco3)cccc12)c1ccco1,12%,3%,7%,-11%,-2%,-3%
CCOC(=O)Cc1csc(NC(=O)c2ccoc2C)n1,28%,26%,18%,?,15µM*,?
CCCn1nnc(NC(=O)c2cccc(OCC)c2)n1,?,18µM*,?,17µM*,18µM*,-3%
C/C=C1/C(=O)C[C@H]2[C@@H]3CCC4=CC(=O)CC[C@]4(C)[C@H]3CC[C@]12C,.,-40%,.,.,.,.
CCc1ccccc1NC(=O)Cn1c(=O)n(CCc2ccccc2)c(=O)c2sc3ccccc3c21,.,-7%,.,0%,.,.
Cc1ccc(-n2nc3c(=O)n(CCCC(=O)NC(C)c4ccccc4)nc(C)c3c2C)cc1 (stereo not given),.,.,.,-2%,.,.
O=C(Nc1ccc2ccccc2c1)c1cn(-c2ccccc2)nc1-c1cccs1,25%,-12%,-3%,6µM*,1%,-1%
CCS(=O)(=O)N1Cc2ccccc2CC1C(=O)Nc1nc2ccccc2[nH]1 (stereo not given),20%,?,24%,15µM*,?,-1%
N#Cc1cc2ccccc2nc1SCc1ccccn1,2%,11µM*,-1%,17µM*,7.3µM*,7%
Cc1c(/C(O)=C2/C(=O)C(=O)N(Cc3cccnc3)C2c2ccccn2)cnn1-c1ccccc1 (stereo not given),-17%,-19%,-5%,15µM*,?,2%
CCOc1ccccc1-c1noc(CSc2nnc(-c3ccccc3)n2-c2cccc(C)c2)n1,.,4%,.,0%,.,.
CCCC(=O)NCC1(N(C)C)CCCCC1,.,.,.,0%,.,.
O=C(c1cc2cc([N+](=O)[O-])ccc2oc1=O)N1CCOCC1,-33%,.,-32%,2.4µM*,-3%,-21%
C/C(=N\NC(=O)c1nc2ccccn2c1C)c1cc2ccccc2o1,3%,11%,-2%,-3%,-6%,3%
CN(Cc1nc(C(c2ccccc2)c2ccccc2)no1)CC1COCCO1 (stereo not given),?,.,?,15µM*,?,-17%
COc1ccc(NC(=O)CN(C)C(=O)c2cc(-c3ccccc3)nc3ccccc23)cc1,0%,.,-2%,?,-32%,.
COC(=O)N1C(C)=Cc2ccccc2C1CC(C)=O (stereo not given),.,8%,.,.,.,-1%
COc1cc(OC)c(OC)cc1/C=C/c1cc(C(=O)O)c2ccccc2n1,-8%,-8%,-1%,11µM*,3%,0%
Cc1cc(C)c2c(N)c(C(=O)Nc3ccccc3F)sc2n1,2.2µM*,.,1.8µM*,.,?,.
COc1ccc(-c2cc(C(=O)N(C)CCc3ccc(OC)c(OC)c3)c3ccccc3n2)cc1,16%,.,-3%,0%,-8%,.
COc1ccc2c(CNCCc3cccs3)c(C(=O)O)n(Cc3ccccc3)c2c1,.,.,.,0%,.,.
CCc1ccc(-n2nc3ccc(NC(=O)COc4ccc(OC)cc4)cc3n2)cc1,.,?,.,2%,.,.
N#C/C(=C/c1ccc(N2CCOCC2)o1)c1ccc(Br)cc1,?,?,?,8.5µM*,7%,-6%
CC(=O)O[C@H]1CC[C@]2(C)C(=CC[C@H]3[C@H]4C[C@H]5O[C@]6(CC[C@H](C)CN6)[C@H](C)[C@@H]5[C@]4(C)CC[C@@H]32)C1,.,-1%[9.22 µM],.,.,.,-5%[7.66 µM]
COc1ccc2oc(=O)c(-c3nc(-c4ccc(C)c(C)c4)cs3)cc2c1,.,.,.,-11%,.,.
O=C(N/N=C/c1ccc(Sc2ccccn2)o1)c1cc2ccccc2cc1O,0%,?,-3%,15µM*,13%,-2%
COc1cc(CCC(=O)NCc2ccc3c(c2)CCN3C(=O)c2ccc(F)cc2)cc(OC)c1OC,.,.,.,7%,.,.
COC(=O)[C@H](COC(C)(C)C)NC(=O)O[C@H]1C(=O)c2ccc(OC)cc2O[C@@H]1c1ccc2c(c1)OCO2,.,0%,.,.,.,-1%
